Here are results for 34 compounds from ChEMBL document CHEMBL1961873, “Compounds: GSK PKIS; Assays: Nanosyn kinase panel” (2012).
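Also: each value is a mean of replicate percent inhibition readings against TRKA kinase.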

High affinity nerve growth factor receptor (Homo sapiens), sequence (P04629 33-796 limits assumed): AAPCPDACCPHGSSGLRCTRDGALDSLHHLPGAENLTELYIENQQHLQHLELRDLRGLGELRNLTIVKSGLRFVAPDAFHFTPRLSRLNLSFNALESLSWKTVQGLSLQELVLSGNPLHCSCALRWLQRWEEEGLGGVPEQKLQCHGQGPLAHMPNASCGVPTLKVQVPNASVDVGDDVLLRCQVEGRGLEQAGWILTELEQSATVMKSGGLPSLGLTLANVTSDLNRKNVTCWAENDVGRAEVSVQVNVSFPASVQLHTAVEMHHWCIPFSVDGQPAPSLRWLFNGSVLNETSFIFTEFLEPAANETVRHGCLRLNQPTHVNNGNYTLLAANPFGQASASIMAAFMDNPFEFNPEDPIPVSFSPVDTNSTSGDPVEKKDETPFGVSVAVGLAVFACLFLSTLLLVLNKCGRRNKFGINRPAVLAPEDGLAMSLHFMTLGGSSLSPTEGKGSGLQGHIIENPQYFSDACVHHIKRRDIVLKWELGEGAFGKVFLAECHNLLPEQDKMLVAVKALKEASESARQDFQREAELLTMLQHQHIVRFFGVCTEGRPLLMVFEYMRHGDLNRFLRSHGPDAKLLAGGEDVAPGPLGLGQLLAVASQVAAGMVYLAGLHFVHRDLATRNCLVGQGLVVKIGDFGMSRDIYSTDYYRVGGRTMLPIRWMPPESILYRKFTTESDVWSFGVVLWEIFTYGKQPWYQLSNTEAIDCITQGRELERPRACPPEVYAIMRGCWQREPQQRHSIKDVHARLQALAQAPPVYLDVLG

The assay addresses High affinity nerve growth factor receptor (Homo sapiens) (UniProt P04629). The conditions noted are these: at 0.1 µM.
As for `CCS(=O)(=O)c1ccc(OC)c(Nc2ncc(-c3cccc(OC)c3)o2)c1`, the inhibition (commonly the drop in the measured response relative to a control, in per cent) stood at 7.51%. In the case of `Cc1ccc2c(-c3ccnc(Nc4cccc(C(F)(F)F)c4)n3)c(-c3ccccc3)nn2n1`, the inhibition came to 1.79%. The same measure for `CN(C)C(=O)O[C@H]1CN[C@H](C#Cc2cc3ncnc(Nc4ccc(OCc5cccc(F)c5)c(Cl)c4)c3s2)C1`: 2.9%; for `COc1cccc(-n2nc(C)c3c(N/N=C(\C)c4ccncc4)ncnc32)c1`: 0.99%.

For the compound `CCn1c(-c2nonc2N)nc2ccc(F)cc21`, the inhibition stood at 2.92%. Turning to `Cc1cc(Cl)cc2c1NC(=O)C2=NNc1ccc(S(N)(=O)=O)cc1`, the inhibition was -1.82%.

As to `CN1CCN(C(=O)c2ccc(NC(=O)Nc3ccc(N(C)c4ccnc(Nc5ccc(CS(C)(=O)=O)cc5)n4)cc3)cc2)CC1`, the inhibition is 7.78%.

For the compound `C[C@@H](Oc1cc(-n2cnc3ccc(OCC4CCN(C)CC4)cc32)sc1C(N)=O)c1ccccc1C(F)(F)F`, the inhibition is -0.37%. For the compound `Cc1nc(-c2ccccc2)n2nc(NCCCN3CCOCC3)ncc12`, the inhibition worked out at 0.31%. The same measure for `CN(C)C(=O)O[C@@H]1CN[C@@H](C#Cc2cc3ncnc(Nc4ccc(OCc5cccc(F)c5)c(Cl)c4)c3s2)C1`: -3.09%; for `c1ccc(Nc2ncc(-c3ccccc3)o2)cc1`: 0.26%. Under `COc1cccc(-n2ncc3c(N/N=C/c4ccc(S(C)(=O)=O)cc4)ncnc32)c1` stands 4.94%; under `OCc1ccc(-c2nc(-c3ccccn3)c(-c3ccc4c(c3)OCO4)[nH]2)cc1`, 3.27%. Regarding `c1ccc(Cc2nc3ccc(Nc4ncnc5ccccc45)cc3[nH]2)cc1`, the inhibition amounted to 2.77%. Under `CC(C)c1ccc2c(c1)NC(=O)/C2=N/Nc1ccc(S(N)(=O)=O)cc1` stands 3.96%; under `NC(=O)c1cccc(Nc2nccc(Nc3cccc(F)c3)n2)c1`, 1.89%; under `COc1cc2ncn(-c3cc(OCc4ccccc4S(C)(=O)=O)c(C#N)s3)c2cc1OC`, 5.48%.

Consider `COc1cccc(-n2ncc3c(N/N=C/c4ccc(C)cc4)ncnc32)c1`, for which the inhibition amounted to 9.62%. As to `CN(C)CCCn1c(-c2nonc2N)nc2cnccc21`, the inhibition was found to be 1.3%. With `O=C1Nc2ccc(-c3cccnc3)cc2C1=Cc1cc(Br)c(O)c(Br)c1`, the inhibition is 4.7%.

As to `N#Cc1c(NC(=O)c2ccccc2F)sc2c1CCCC2`, the inhibition was -0.84%. Regarding `CCOc1nccc2c1nc(-c1nonc1N)n2CC`, the inhibition is -1.22%. The same measure for `COC(=O)c1cncc(/C=C/c2c(C)cc(O)cc2C)c1`: 2.21%; for `Cc1cc(O)cc(C)c1/C=C/c1cncc(C(=O)N(C)C)c1`: 2.88%; for `NS(=O)(=O)c1ccc(NC=C2C(=O)Nc3ccc4ncsc4c32)cc1`: 15.9%. In the case of `CN(c1ccc(NC(=O)Nc2ccc(OC(F)(F)F)cc2)cc1)c1ccnc(Nc2cccc(S(N)(=O)=O)c2)n1`, the inhibition is 30%. The same measure for `Cc1ccc(Nc2ccnc(Nc3cccc(C(N)=O)c3)n2)cc1O`: 4.38%; for `CC(C)c1ccc(Nc2nccc(-c3cnn4ncccc34)n2)cc1`: 3.65%. The same measure for `NS(=O)(=O)c1cccc(Nc2cc(-c3ccc(F)cc3)n[nH]2)c1`: 2.83%. The same measure for `Cc1ccc(NC(=O)CC2CC2)cc1-c1ccc(C(=O)NCC2CC2)cc1`: 3.3%; for `N#Cc1cccc(Nc2nccc(-c3cnn4ncccc34)n2)c1`: 15.4%; for `NS(=O)(=O)c1ccc(N/N=C2\C(=O)Nc3ccc(Cl)cc32)cc1`: 3.01%. For the compound `Nc1ccc(C#Cc2cncnc2Nc2ccc(OCc3cccc(F)c3)c(Cl)c2)cc1`, the inhibition stood at 4.31%. On to `Nc1nccc(-c2c(-c3ccc(F)cc3)nn3cc(C(F)(F)F)ccc23)n1`, for which the inhibition is -2.97%.
